Screening results as filed in PubChem.
In the library only some 8.6% were active in any assay of this set; here they are far more common.
MARV entry inh: inhibitors of Marburg virus binding or entry into cells | Potency, µM (series often up to 49.2 µM), inactives show at the highest dose activity change, negative = inhibition, most hits filed as inhibitors | AID 720532 | Marburg virus pseudotype entry/binding inhibition, cell-based | hit rate 6.5% among 18,000
Lassa entry: Lassa virus entry inhibition | Lassa virus pseudotyped entry inhibition, cell-based qHTS | Potency, µM (series often up to 49.2 µM), inactives show top-dose activity change, negative = inhibition, actives largely listed as inhibitors | hit rate 4.1% among 18,000 | AID 720533
An asterisk follows results filed as active; ? = inconclusive; . = no result shown; ! = a repeat was not active; [ ] = another dose, or the depositor's remark. The call rests on the fitted dose curve; tested in HEK293 cells. On the % scale 0 is the no-effect control and ±100 the full control effect; potency means the concentration at half of the fitted maximal effect.

SMILES	MARV entry inh	Lassa entry
C=C1C(=O)O[C@@H]2[C@H]3O[C@]3(C)CC/C=C(\C)CC[C@@H]12	4µM*	4.5µM*
COc1ccc(CN2CCN(C(c3ccc(F)cc3)c3ccc(F)cc3)CC2)c(OC)c1OC	10µM*	22µM*
CC(C)=CCCC(C)=CCON=C1C[C@@H](O)[C@@H](O)[C@@H]2[C@H]3C(=O)N(Cc4ccc5c(c4)OCO5)C(=O)[C@@H]3CC[C@@H]12	-44%[8.59 µM]	.
O=C(Nc1ccc(Cl)cc1)Nc1ccc(Cl)c(Cl)c1	14µM*	13µM*
COC(=O)CC=C[C@H](C)[C@@H](OCc1ccccc1Br)C(C)C	14%[8.59 µM]	.
Cc1oc(-c2ccccc2NC(=O)C2CCC2)nc1CNC(=O)c1ccccn1	-1%	-3%
CC[C@@]1([C@@H]2O[C@@H]([C@H]3O[C@@](O)(CO)[C@H](C)C[C@@H]3C)C[C@@H]2C)CC[C@@H]([C@]2(C)CCC3(C[C@H](O)[C@@H](C)[C@@H]([C@@H](C)[C@@H](OC)[C@H](C)C(=O)O)O3)O2)O1 (stereo partly specified)	0.32µM*	0.56µM*
O=C(O)c1cc(N(Cc2ccccc2O)Cc2cc(O)ccc2O)ccc1O	20µM*!	?
COc1cccc2ccc(CN3CCC4(CC3)c3ccccc3[C@@H](NC(=O)c3ccccc3)[C@@H]4O)nc12	?	-4%
CC(C)=CCN1C(=O)[C@]2(O[C@H](COc3ccccc3)CC3=CCCC32)c2c(Br)cccc21 (stereo partly specified)	-17%[8.59 µM]	-9%[8.59 µM]
CN(C)CCCn1c(-c2nonc2N)nc2cnccc21	?	-12%
COc1ccc(OC)c(-c2ccccc2C=NNS(=O)(=O)c2ccc(C)cc2)c1	?	-4%[8.59 µM]
CC(C)=CCCC1(C)C=Cc2c(O)c3c(c(CC=C(C)C)c2O1)OC12C(CC4CC1C(C)(C)OC2(C/C=C(/C)C(=O)O)C4O)C3=O (stereo unspecified)	3%	10µM*
COC(=O)N[C@@H](c1ccccc1)C(C(=O)OC)C(=O)OC	45%[8.59 µM]	-9%[8.59 µM]
Cc1cc2c(c(=O)o1)[C@H]1O[C@](CCCCN3C(=O)c4ccccc4C3=O)(Cc3cc(C#N)ccc31)O2	39%[8.59 µM]	9%[8.59 µM]
COC(=O)N[C@H](CC(C)=O)c1cccs1	43%[8.59 µM]	17%[8.59 µM]
N=c1ccn2c(n1)OC1C(O)C(CO)OC12 (stereo unspecified)	0.71µM*	?
CC(=O)OC1CC[C@]2(C)C(CCC3C2CC[C@]2(C)C(C4=CC(=O)OC4)C(OC(C)=O)CC32O)C1 (stereo partly specified)	0.71µM*	1.4µM*
O=C1CCCC=C1C(CCc1ccccc1)OC(=O)c1ccc(Br)cc1 (stereo unspecified)	22%[8.59 µM]	9%[8.59 µM]
OC[C@H]1O[C@H](C#Cc2ccc(F)cc2F)C=C[C@H]1O	?	-16%[8.59 µM]
CCOC(=O)CN1C(=O)NC(c2ccc(Br)cc2)C(C(C)=O)=C1C (stereo unspecified)	47%[8.59 µM]	39%[8.59 µM]
COCCN1C(=O)NC(CCc2ccccc2)C(C(=O)OC)=C1C (stereo unspecified)	72%[8.59 µM]	6%[8.59 µM]
NCCc1c[nH]c2ccc(O)cc12	-10%	-11%
C[C@@H]1COc2cc(F)ccc2S(=O)(=O)N1	28%	8%
COC1=C[C@H](C(=O)NC2CCN(Cc3ccccc3)CC2)[C@H](C)[C@@H](c2ccccc2)CC1=O	9%[8.59 µM]	18%[8.59 µM]
SMILES	MARV entry inh	Lassa entry
Nc1ccc(O)cc1	50µM*	45µM*
O=C1N(Cc2ccccc2C(F)(F)F)c2ccccc2[C@@]12O[C@H](COc1ccccc1)CC1=C2CCC1	-24%[8.59 µM]	4%[8.59 µM]
COc1cccc([C@H]2Oc3ccc(OC)cc3C(=NO[C@H](C)CN3CCCc4nc(C)c(C)cc43)[C@H]2O)c1	?	6%[8.59 µM]
C[C@@H]1C[C@H]2[C@@H]3CCC4=CC(=O)C=C[C@]4(C)[C@@]3(F)[C@@H](O)C[C@]2(C)[C@@]1(O)C(=O)COC(=O)c1cccc(S(=O)(=O)O)c1	22%	-18%
CCN(CC)Cc1ccc(Nc2ccnc3cc(Cl)ccc23)cc1O	1.8µM*	?
CCOC(=O)C=C1CN(Cc2ccc(OC)cc2)S(=O)(=O)c2ccccc21	?	-8%
CC1=C(O)C(=O)C=C2C1=CC=C1[C@]2(C)CC[C@@]2(C)C3C[C@](C)(C(=O)O)CC[C@@]3(C)CC[C@@]12C (stereo partly specified)	4µM*	4.5µM*
CCC(/C=C1\Sc2ccc(OC)cc2N1CCO)=C\c1sc2ccc(OC)cc2[n+]1CCO	5%	-20%
COC(=O)C1=CO[C@@H](C)[C@H]2CN3CCc4c([nH]c5ccccc45)[C@@H]3C[C@H]12	?	-5%[17.8 µM]
C[C@H]1CN(CCc2ccccc2)C(=O)[C@H]1CC(=O)Nc1ccccc1	-15%	6%
C[C@@]12C(=O)OC(=O)[C@@]1(C)C1CCC2O1	3.5µM*	2µM*
O=c1c(O)cc(C2Oc3cc(O)cc(O)c3CC2O)cc2c(C3Oc4cc(O)cc(O)c4CC3O)cc(O)c(O)c12 (stereo unspecified)	13µM*	5%
O=C(O)[C@@H](O)[C@H](O)[C@H](O)[C@@H](O)C(=O)O (tested in a mixture with another compound)	15%	-15%
CC(=O)OC1CC(OC(C)=O)[C@]2(C)C(CC(=O)[C@]3(C)C2CC[C@@]2(C)C(c4ccoc4)OC(=O)C4O[C@@]423)C1(C)C (stereo partly specified)	5%	-17%
COC(=O)Nc1nc2ccc(Oc3ccc(NC(=O)Nc4cc(C(F)(F)F)ccc4F)cc3)cc2s1	?	6%
CC(C)(C)c1cc(C=C(C#N)C#N)cc(C(C)(C)C)c1O	2.8µM*	25µM*
Nc1ccc(O)c([N+](=O)[O-])c1	-16%[107 µM]	-15%[107 µM]
COC(=O)N[C@@H](c1ccc2ccccc2c1)C(C(C)=O)C(=O)OC (stereo partly specified)	-16%[8.59 µM]	16%[8.59 µM]
O=C1NCN(c2ccccc2)C12CCN(CCCC(c1ccc(F)cc1)c1ccc(F)cc1)CC2	1.4µM*	?
O=C(Nc1ccccc1)OCC(CN1CCCCC1)OC(=O)Nc1ccccc1 (stereo unspecified)	13µM*	-13%
CCCC=Cc1ccc(CN2C(C(C)C)C(=O)N(Cc3cn(Cc4ccco4)nn3)CCS2(=O)=O)cc1 (stereo unspecified)	?	-10%
